Assay results published in PubChem BioAssay AID1345085 (National Center for Advancing Translational Sciences (NCATS), 2018).
Records with an inconclusive call do not appear. Active and inactive are the calls of the source. Calls follow the shape of the dose curve; as a rule, active = well fitted cell-killing curve with a large enough effect; inconclusive = small, poorly fitted or top-dose-only effect, or effect the other way; inactive = no such curve, though single readings can be large or run the other way.

Test system: PA-1
Experiment: Confirmatory qHTS for gynecologic anti-cancer compounds from libraries of approved drugs and bioactive compounds; also: nearly all actives have a fitted effect of over 55% in size
Settings: gynecologic cancer cell panel viability, ATPlite luminescence, 48 h; series mostly up to 57.6 µM
Summary of the method: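 Cells (1,000/well) plated 16 h, then exposed 48 h at 37 °C to 11 concentrations (1:3) from 57.5 uM to 0.977 nM. Viability by ATPlite luminescence after 15 min; IC50 derived, with HEK 293T used for selectivity index.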
Potency is read from the fitted curve at half-maximal effect.

SMILES | Potency
C[C@]12CCC(=O)C=C1CC[C@@H]1[C@@H]2[C@@H](O)C[C@@]2(C)[C@H]1CC[C@]2(O)C(=O)CO | 21.7 µM (active)
NC(=O)c1cnc(-c2ccc(C3(N)CCC3)cc2)c(-c2ccccc2)c1 | 27.3 µM (active)
COCCOc1ccc2c(c1)ncn2-c1ccc2cccc(N3CCC(N)CC3)c2n1 | 4.85 µM (active)
Cn1cc(-c2ccc3ncc(Cc4ccc5ncccc5c4)n3n2)cn1 | inactive
CC(C)n1nc(-c2cc3cc(O)ccc3[nH]2)c2c(N)ncnc21 | 13.7 µM (active)
